Measurements from ChEMBL document CHEMBL1157539, “Thousands of chemical starting points for antimalarial lead identification” (Nature, 2010).

How the values were obtained:
Type in all cases: functional
Plasmodium falciparum [1] = test: GSK_TCMDC: Inhibition of Plasmodium falciparum 3D7 in whole red blood cells, using parasite LDH activity as an index of growth. Test compounds present at 2uM
Plasmodium falciparum [2] = test: GSK_TCMDC: Inhibition of Plasmodium falciparum Dd2 in whole red blood cells, using parasite LDH activity as an index of growth. Test compounds present at 2uM
HepG2 = test: GSK_TCMDC: Percent inhibition of human HepG2 cell line. Test compounds present at 10uM.

| Structure (SMILES) | Inhibition (Plasmodium falciparum [1]) [%] | Inhibition (Plasmodium falciparum [2]) [%] | Inhibition (HepG2) [%] |
| --- | --- | --- | --- |
| Cc1cccc(NC(=O)Nc2cccc(-c3ccc(-c4nc5cc(C(F)(F)F)ccc5[nH]4)cc3)c2)c1 | 100 | 94 | 44 |
| Cl.Nc1ncnc2occ(-c3ccc(NC(=O)Nc4cc(C(F)(F)F)ccc4F)cc3)c12 [GW770249A] | 99 | 99 | 57 |
| CN1CCN(Cc2cccc(-c3cc4nccc(Nc5ccc(Oc6ccccc6)cc5)c4cc3Cl)c2)CC1 | 100 | 96 | 10 |
| COc1cc(NC(=O)c2ccc3c(=O)n(Cc4ccccc4)c(=S)[nH]c3c2)cc(OC)c1OC | 94 | 47 | 6 |
| O=C(Nc1ccccc1)N(Cc1cccc(-c2ccc(CNCc3ccc4c(c3)OCO4)cc2)c1)C1CCN(Cc2ccccc2)CC1.O=C(O)C(F)(F)F | 100 | 82 | 27 |
| COc1ccc2nccc([C@@H](O)CN3CCC(NCc4cc5c(Cl)cc(Cl)cc5[nH]4)CC3)c2c1.O=C(O)C(=O)O | 100 | 86 | 93 |
| COC(=O)c1cccc(C#CCCOCCCCCCNC[C@H](O)c2cc(Cl)c(N)c(Cl)c2)c1 | 97 | 88 | 12 |
| O=C1NC(=S)N/C1=C/C=C/c1ccc([N+](=O)[O-])o1 | 82 | 30 | 7 |
| CC(C)c1ccc(NS(=O)(=O)c2cccc(C(=O)NC3CCN(CC4CCCCC4)CC3)c2)cc1.O=C(O)C(F)(F)F | 93 | 69 | 71 |
| CC(C)c1ccc(NC(=O)NCCCC2CCCN(CCCCCNC(=O)/C=C/c3ccc(Cl)c(Cl)c3)C2)cc1 (stereo unspecified) | 90 | 42 | 25 |
| Cl.c1ccc(-c2ccc3c(Nc4ccc5[nH]ccc5c4)ccnc3c2)nc1 | 91 | 78 | 11 |
| CN(C)C(=O)C(CC(=O)NCc1ccccc1Cl)N(C)C.CN(C)C(=O)CC(C(=O)NCc1ccccc1Cl)N(C)C.O (stereo unspecified) | 96 | 2 | 7 |
| CC1(CCCCN2CCC(Cc3ccccc3)CC2)C(=O)Nc2ccccc21.Cl (stereo unspecified) | 100 | 28 | 66 |
| CC(C)C[C@H](NC(=O)c1cccc(F)c1)C(=O)N[C@H](/C=N/NC(=O)c1ccccc1)CCc1ccccc1 | 93 | 71 | 0 |
| O=C(/C=C/c1c(Cl)cccc1Cl)NC1CCC(CN2CCC(c3c[nH]c4ccncc34)CC2)CC1 (stereo unspecified) | 99 | 100 | 78 |
| O=C(CCc1c[nH]cn1)Nc1ccc(-c2ccc(-c3nc4cc(F)ccc4[nH]3)cc2)cc1 | 99 | 58 | 26 |
| Cc1cc(NC(=O)NCCN2CCC(NS(=O)(=O)c3ccc(Br)cc3)C2)c2ccccc2n1.O=C(O)C(F)(F)F (stereo unspecified) | 99 | 51 | 9 |
| COc1ccc(-c2cncc3ccc(C(=O)NCCCn4ccnc4)nc23)cc1 | 95 | 99 | 28 |
| CC(C)C[C@H](NC(=O)c1cc2ccccc2s1)C(=O)N[C@H]1CCN(Cc2ccc(OC3CCN(C)C3)c(Cl)c2)C1.O=C(O)C(F)(F)F (stereo partly specified) | 97 | 65 | 68 |
| CN(c1ccc2c(c1)nc(Nc1cc(C(C)(C)C)on1)n2C)c1ccnc(Nc2ccc(CS(C)(=O)=O)cc2)n1 | 89 | 13 | 77 |
| CN(C)CCCn1c(N)c(-c2nc3ccccc3[nH]2)c2nc(C#N)c(C#N)nc21 | 100 | 100 | 100 |
| O=C(Nc1ccc(-c2cccc(-c3nc4cc(C(F)(F)F)ccc4[nH]3)c2)cc1)Nc1ccc(F)c(F)c1F | 99 | 85 | 58 |
| CCOC(=O)Cc1nc(C(=O)OCC)c(N)[nH]1.Cl | 94 | 24 | 2 |
| CCN(CC)CCOC(=O)c1ccc(NC(=O)c2cn(-c3ccccc3)nc2-c2cccs2)cc1.Cl | 100 | 59 | 25 |
| COc1ccc(CCNC(=O)c2ccccc2O)cc1-c1ccc(C(C)(C)C)cc1 | 95 | 96 | 25 |
| O=C(/C=C/c1ccc(Cl)c(Cl)c1)NCCCCN1CCC(c2c[nH]c3ccccc23)CC1 | 91 | 11 | 57 |
| CCOc1cc(C)ccc1N1CCN(CCN2CCC(NC(=O)c3ccc(-c4ccc(C#N)cc4)cc3)CC2)CC1 | 84 | 3 | 9 |
